# In PubChem BioAssay AID489037 (National Center for Advancing Translational Sciences (NCATS), 2010):
# Several values for one entry are separate records, joined by “and”; a condition that tells them apart may be missing. Identical values can stand only once. Results filed as inconclusive are left out. Some structures have more than one record in an assay (separate samples or runs), and their calls can disagree. Activity calls are given as the source filed them. Calls follow the shape of the dose curve; as a rule, active = well fitted inhibition curve with a large enough effect; inconclusive = small, poorly fitted or top-dose-only effect, or effect the other way; inactive = no such curve, though single readings can be large or run the other way.
# Target: Nuclear receptor ROR-gamma (Mus musculus) (UniProt P51450)
# Test: Secondary confirmation assay for inhibitors of ROR gamma transcriptional activity
# Details: Drosophila S2 Gal4-RORgamma UAS-luciferase reporter, 20 h; series mostly up to 92.2 µM
# Excerpt: NIH Molecular Libraries Probe Production Network [MLPCN] NIH Chemical Genomics Center [NCGC] MLPCN Grant: R03 DA026211-01 Assay Provider: Dan Littman, New York University Keywords: NIH Roadmap, MLPCN, MLI, MLSMR, qHTS, NCGC, qHTS, nuclear hormone receptor, retinoic acid-related orphan receptor, ROR gamma Assay Overview: The retinoic acid-related orphan receptor (ROR) gamma is a transcription factor that has a central role in the differentiation of Th17 cells, a subset of T helper cells that secrete the inflammatory cytokines IL-17, IL-17F, and IL-22. Th17 cells have been implicated in graft versus host disease, autoimmune disease and asthma. ROR gamma is induced in naive T helper cells in the presence of TGF-beta combined with IL-6, IL-21, or IL-23, and thereafter directs the expression of the Th17 lineage cytokines. To study the mechanism of action of ROR gamma, an insect cell-based assay was screened. This Drosophila Schneider cell line was stably transfected with two vectors: a gene expressing a fusion of the Gal4 DNA binding domain and ROR gamma transactivation domain under the control of the metallothionine promoter and a Photinus luciferase reporter regulated by the Gal4 binding site enhancer, UAS. […] Small molecule inhibitors of ROR gamma activity are detected by a decrease in luciferase reporter activity.
# Assay Protocol Summary: For screening, 600 cells in 4 uL/well were dispensed into white solid 1536-well plates (Grenier) using a solenoid-based dispenser. Following transfer of 23 nL compound or DMSO vehicle by a pin tool, the plates were incubated 1 hr at ambient temperature, and 1 uL/well copper sulfate (700 uM final concentration) was added. The plates were centrifuged 15 s at 1000 RPM and incubated 20 hr at ambient temperature. After addition of 1.5 uL Photinus luciferase detection reagent, the plates were incubated 10 min at ambient temperature and then read by an ViewLux (Perkin Elmer) to detect luminescence. Keywords: NIH Roadmap, MLPCN, MLI, MLSMR, qHTS, NCGC, qHTS, nuclear hormone receptor, retinoic acid-related orphan receptor, ROR gamma
# Nuclear receptor ROR-gamma (Mus musculus), sequence (P51450 whole entry, looked up): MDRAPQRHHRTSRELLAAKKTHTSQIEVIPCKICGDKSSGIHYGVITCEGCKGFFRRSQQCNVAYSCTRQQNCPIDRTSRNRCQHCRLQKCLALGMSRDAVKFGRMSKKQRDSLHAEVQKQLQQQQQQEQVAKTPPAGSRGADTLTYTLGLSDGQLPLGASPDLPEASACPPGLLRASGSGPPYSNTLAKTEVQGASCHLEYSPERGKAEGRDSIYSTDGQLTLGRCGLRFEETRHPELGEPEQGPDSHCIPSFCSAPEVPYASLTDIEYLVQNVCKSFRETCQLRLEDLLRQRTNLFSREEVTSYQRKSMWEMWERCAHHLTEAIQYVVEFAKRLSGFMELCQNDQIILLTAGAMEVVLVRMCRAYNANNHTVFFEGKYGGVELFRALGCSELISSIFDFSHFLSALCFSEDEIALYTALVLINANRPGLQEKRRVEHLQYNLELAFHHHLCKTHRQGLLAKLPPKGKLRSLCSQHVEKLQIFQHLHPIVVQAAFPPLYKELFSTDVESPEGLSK
Compound,Potency,"activity change, negative = inhibition"
O=C(/C=C/c1ccc(S(=O)(=O)N2CCOCC2)cc1)NC(=S)Nc1ccc(N2CCOCC2)cc1,2.04 µM (active),
CC(C)(C)c1ccc(S(=O)(=O)Nc2ccc(C(O)(C(F)(F)F)C(F)(F)F)cc2)cc1,20.4 µM (active),
COc1cc(O)c(C(CC(=O)NCC2CCCCC2)c2ccc3c(c2)OCO3)c(OC)c1 (stereo not given),inactive,
C#CCOc1cc(OC)cc(OC)c1C(CC(=O)N1CCCC(C)C1)c1ccc2c(c1)OCO2 (stereo not given),9.11 µM (active),
COc1cc(O)c(C(CC(=O)N2CCC(Cc3ccccc3)CC2)c2ccc(OC)c(OC)c2)c(OC)c1 (stereo not given),inactive,
COc1cc(O)c(C(CC(=O)N2CC(C)OC(C)C2)c2ccc3c(c2)OCO3)c(OC)c1 (stereo not given),1.29 µM (active),
COc1cc(O)c(C(CC(=O)N2CCOCC2)c2ccc3c(c2)OCO3)c(OC)c1 (stereo not given),inactive,
Cc1cc(C)c2sc(NC(=O)c3ccc(N4C(=O)CCC4=O)cc3)nc2c1,0.229 µM (active),
COc1cc(O)c(C(CC(=O)N2CCOCC2)c2ccc(OC)c(OC)c2)c(OC)c1 (stereo not given),inactive,
COc1cc(O)c(C(CC(=O)N2CCCC(C)(C)C2)c2ccc3c(c2)OCO3)c(OC)c1 (stereo not given),5.12 µM (active),
COc1cc(O)c(C(CC(=O)N2CCCC(C)C2)c2ccc3ccccc3c2)c(OC)c1 (stereo not given),5.75 µM (active),
Cc1ccc(Sc2cncc3sc(C(N)=O)cc23)cc1,0.204 µM (active),
COc1cc(O)c(C(CC(=O)N2CCC[C@@H](C)C2)c2ccc3c(c2)OCO3)c(OC)c1 (stereo not given in full),5.12 µM (active) and 22.9 µM (active) and inactive,
O=S(=O)(c1ccc(NC(=S)N/N=C/c2ccc(Oc3ccccc3)cc2)cc1)N1CCOCC1,1.15 µM (active),
COc1cc(C)nc(-n2nc(C)cc2OC)n1,3.23 µM (active),
COc1cc(OC)c2c(c1)OC(=O)CC2c1ccc2c(c1)OCO2 (stereo not given),inactive,
COc1cc(OC)c(C(c2ccccc2)C(C)(C)C(=O)N2CC(C)CC(C)C2)c(OC)c1 (stereo not given),5.12 µM (active),
COc1cc(O)c(C(CC(=O)N2CCCC(COc3ccc(F)cc3)C2)c2ccc3c(c2)OCO3)c(OC)c1 (stereo not given),inactive,
COc1cc(O)c(C(CC(=O)Nc2cccc3ccccc23)c2ccc3c(c2)OCO3)c(OC)c1 (stereo not given),inactive,
CCOc1ccc(-c2cc(CCCC(=O)NCc3cccnc3)no2)cc1,0.724 µM (active),

Compound,Potency,"activity change, negative = inhibition"
COc1cc(OC)c(C(CC(=O)N2CC(C)CC(C)C2)c2ccc3c(c2)OCO3)c(OCC#N)c1 (stereo not given),7.24 µM (active),
COc1cc(O)c(C(CC(=O)N2CCCC(C)C2)c2ccc(C)cc2)c(OC)c1 (stereo not given),10.2 µM (active),
CCC1CCCN(C(=O)CC(c2ccc3c(c2)OCO3)c2c(O)cc(OC)cc2OC)C1 (stereo not given),3.23 µM (active),
COCC1CCCCN1C(=O)c1cc(COc2ccc3ncccc3c2)on1 (stereo not given),11.5 µM (active),
COc1cc(O)c(C(CC(=O)NC2CCC(C)CC2)c2ccc3c(c2)OCO3)c(OC)c1 (stereo not given),inactive,
CC1CCCN(C(=O)CC(c2ccccc2)c2ccc(O)cc2)C1 (stereo not given),inactive,
CCN(CC)c1ccc(/C=N/n2c(-c3ccccc3Br)n[nH]c2=S)cc1,1.62 µM (active),
COC(=O)Cn1c(CN2CCc3ccccc3C2)nc2c1c(=O)n(C)c(=O)n2C,6.45 µM (active),
Cc1cc(C)c2[nH]c(C(=O)Nc3ccc4c(c3)OCO4)cc2c1,0.257 µM (active),
COc1cc(O)c(C(CC(=O)NC2CCCc3ccccc32)c2ccc3c(c2)OCO3)c(OC)c1 (stereo not given),inactive,
COc1cc(O)c(C(CC(=O)N2CCCCC2C)c2ccc3c(c2)OCO3)c(OC)c1 (stereo not given),25.7 µM (active),
CCC(=O)C1CCCN(C(=O)CC(c2ccc3c(c2)OCO3)c2c(O)cc(OC)cc2OC)C1 (stereo not given),inactive,
CCn1cc(C(=O)O)c(=O)c2cnc(N3CCN(C(=S)NC(=O)c4ccccc4)CC3)nc21,11.5 µM (active),
COc1cc(O)c(C(CC(=O)N2CC(C)NC(C)C2)c2ccc3c(c2)OCO3)c(OC)c1 (stereo not given),inactive,
CC1CCCN(C(=O)CC(c2ccc3c(c2)OCO3)c2ccc(O)cc2O)C1 (stereo not given),inactive,
COc1ccccc1C(CC(=O)Nc1ccc(F)cc1)c1ccccc1 (stereo not given),inactive,
CC1=C(\C=C/C(C)=C/C=C\C(C)=C\C(=O)O)C(C)(C)CCC1,,-12.4% [at 20 µM] (inactive)
COc1cc(OC)c(C(CC(=O)N2CCCC(C)C2)c2ccc3c(c2)OCO3)c(OCc2ccccc2)c1 (stereo not given),6.45 µM (active),
COc1ccccc1CNC(=O)[C@@H](NC(=O)C1CCN(C(=O)[C@@H]2CCCN2C(=O)OC(C)(C)C)CC1)C(C)C,12.9 µM (active),
O=C(CCCOc1ccccc1)Nc1nc2ccccc2[nH]1,7.24 µM (active),
